# Data from the supplement of paper PMC10811239.
# Tested on: LEGO organoid PT (PTEN-/-; TP53-/-)
# Assay: bioluminescence (viable cell) signal fold change after vs before treatment, normalised to DMSO (ratio); higher = more tumour cell growth / less inhibition
# Conditions: 10 µM; treatment time 6 days
# Method: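 Luc2-labelled iPSC-derived glioblastoma-like organoids (LEGOs, genotypes PT = PTEN-/-;TP53-/-, PTCC = plus CDKN2A/B-/-, PTN = plus NF1-/-) were treated with 10 uM drug for 6 days (applied every other day) at 37 C. Bioluminescence imaging was done before treatment and 2 days after the last dose. BLI signals were normalised to the DMSO control on the same day and then to the pre-treatment signal (N=3).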
row,SMILES,bioluminescence
1,COC(=O)C1=C(C)NC(C)=C(C(=O)OCCN(C)Cc2ccccc2)C1c1cccc([N+](=O)[O-])c1.Cl (configuration not stated) [Nicardipine hydrochloride],0.99
2,CCCC(CCC)C(=O)O.CCCC(CCC)C(=O)[O-].[Na+] [Divalproex Sodium],0.727
3,CN1CCN(C2=Nc3cc(Cl)ccc3Nc3ccccc32)CC1 [Clozapine],1.13
4,Cc1nc(Nc2ncc(C(=O)Nc3c(C)cccc3Cl)s2)cc(N2CCN(CCO)CC2)n1 [Dasatinib],0.748
5,Nc1nc2c(ncn2COC(CO)CO)c(=O)[nH]1 [Ganciclovir],4.35
6,CCN(CC)CC(=O)Nc1c(C)cccc1C [Xylocaine],1.02
7,CCc1c2c(nc3ccc(OC(=O)N4CCC(N5CCCCC5)CC4)cc13)-c1cc3c(c(=O)n1C2)COC(=O)[C@]3(O)CC.Cl.O.O.O [Irinotecan hydrochloride trihydrate],0.98
8,O=C(O)Cc1ccccc1Nc1c(Cl)cccc1Cl [Diclofenac],1.11
9,Nc1nc2c(ncn2COCCO)c(=O)[nH]1 [Aciclovir],2.34
10,Cc1cnc(NC(=O)C2=C(O)c3ccccc3S(=O)(=O)N2C)s1 [Meloxicam],0.756
11,O.O.O.O.O.O.O.O=C1CN(/N=C/c2ccc(-c3ccc([N+](=O)[O-])cc3)o2)C(=O)[N-]1.O=C1CN(/N=C/c2ccc(-c3ccc([N+](=O)[O-])cc3)o2)C(=O)[N-]1.[Na+].[Na+] [Dantrolene sodium hemiheptahydrate],0.935
12,Clc1ccc2c(c1)C(N1CCNCC1)=Nc1ccccc1O2 [Amoxapine],0.902
